# Laboratory results as given in article PMC5540273 (PLoS ONE, 2017).
# What was measured:
# Settings in all cases: concentration: 1 μM, replicates: in singlicate; n = 1
# PCTK2 = test system: T1, PCTK2
# T1 construct: gene CDK17
# PCTK3 = test system: T2, PCTK3
# T2 construct: gene CDK18
# PDGFRA = test system: PDGFRA
# PDGFRB = test system: PDGFRB
# PDPK1 = test system: PDPK1
# PFTAIRE2 = test system: PFTAIRE2
# PFTK1 = test system: T3, PFTK1
# T3 construct: gene CDK14
# PHKG1 = test system: PHKG1
# PHKG2 = test system: PHKG2
# PIK3C2B = test system: PIK3C2B
# PIK3C2G = test system: PIK3C2G
# PIK3CA = test system: PIK3CA
# PIK3CB = test system: PIK3CB
# PIK3CD = test system: PIK3CD
# PIK3CG = test system: PIK3CG
# PIK4CB = test system: T4, PIK4CB
# T4 construct: gene PI4KB
# PIKFYVE = test system: PIKFYVE
# PIM1 = test system: PIM1
# PIM2 = test system: PIM2
# PIM3 = test system: PIM3
# 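Also: KINOMEscan kinase panel screen.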
Compound,%Inh (PCTK2) [%],%Inh (PCTK3) [%],%Inh (PDGFRA) [%],%Inh (PDGFRB) [%],%Inh (PDPK1) [%],%Inh (PFTAIRE2) [%],%Inh (PFTK1) [%],%Inh (PHKG1) [%],%Inh (PHKG2) [%],%Inh (PIK3C2B) [%],%Inh (PIK3C2G) [%],%Inh (PIK3CA) [%],%Inh (PIK3CB) [%],%Inh (PIK3CD) [%],%Inh (PIK3CG) [%],%Inh (PIK4CB) [%],%Inh (PIKFYVE) [%],%Inh (PIM1) [%],%Inh (PIM2) [%],%Inh (PIM3) [%]
COc1cc(Nc2nccc(-c3c(-c4cccc(NC(=O)c5c(F)cccc5F)c4)nn4ncccc34)n2)cc(OC)c1OC [GSK327238],0,5,90.2,100,16,4,5,0,3,0,0,2,3,0,6,0,0,0,0,0
O=C(Nc1cccc(Oc2ccc3nc(NC(=O)C4CC4)cn3n2)c1)c1ccccc1C(F)(F)F,0,6,99.7,100,0,7,0,18,6,0,0,0,0,0,0,0,0,0,0,0
CNC(=O)c1ccccc1Nc1nc(Nc2ccc(N3CCOCC3)cc2)ncc1Cl.Cl [GSK1576028],43,0,80,100,42,43,17,84,72,17,0,15,50,29,31,56,53,45,0,55
CC(=O)Nc1nc2cnc(Nc3cc(NC(=O)c4cccc(C5(C#N)CC5)c4Cl)ccc3C)nc2s1,9,0,97.7,100,1,23,0,12,17,0,27,0,12,14,0,0,0,2,4,0
O=C(Nc1ccccc1F)NC1CCN(c2ccnc(Nc3ccc(F)cc3)n2)CC1 [GSK1379800],0,0,0,11,0,5,15,0,0,0,0,1,0,0,3,0,0,0,0,0
COc1ccc(-c2coc3ccc(-c4nnc(SCc5ccc(OC)c(C(F)(F)F)c5)o4)cc23)cc1,9,9,23,16,12,0,19,3,4,0,13,0,27,11,0,0,0,0,18,4
FC(F)(F)c1ccc(/C=C/c2cncnc2Nc2ccc3[nH]c(Cc4ccccc4)nc3c2)cc1 [GW709199],0,4,0,0,0,33,15,43,0,0,0,0,0,0,0,0,8,0,22,0
Cc1ccc(C)c(NC(=O)NC2CCN(c3ccnc(Nc4ccc(F)cc4)n3)C2)c1 (stereo not shown) [GSK1379720],0,10,0,4,0,4,0,0,0,0,0,0,0,8,0,0,0,15,0,0
NCCCC(NC(=O)c1cc(Br)c(-c2ccnc3[nH]ccc23)s1)c1ccccc1.O=C(O)C(F)(F)F.O=C(O)C(F)(F)F (stereo not shown) [GSK1287544],0,0,0,28,14,25,0,0,0,0,0,0,100,0,0,0,0,59,93,22
O=C(Nc1cccc(-c2nn3ccccc3c2-c2ccnc(Nc3cccc(C(F)(F)F)c3)n2)c1)c1c(F)cccc1F [GSK292658],0,0,10,97.3,0,15,8,0,0,0,22,0,0,0,0,8,1,0,0,0
Cc1occc1-c1ncc(OC[C@@H](N)Cc2c[nH]c3ccccc23)cc1-c1ccc2[nH]nc(C)c2c1.O=C(O)C(F)(F)F [GSK682037],0,0,0,81,0,16,14,0,0,0,0,0,0,0,0,0,0,39,97.4,64
CC(C)c1nc(-c2cccc(NS(=O)(=O)c3c(F)cccc3F)c2F)c(-c2ccnc(Nc3ccc(N4CCOCC4)nc3)n2)s1 [GSK2008607],100,100,90,100,0,94.6,98.7,0,0,49,0,6,0,0,0,0,31,11,0,0
CC(C)(C)c1ccc2nccc(Nc3cccc(O)c3)c2c1 [GW856795],0,0,81,1,96.3,0,0,0,9,38,25,0,0,3,33,0,42,7,0,0
Cl.Cl.NCC(NCc1ccc(-c2ccnc3[nH]ccc23)s1)c1ccccc1 (stereo not shown) [GSK1321565],0,0,5,44,0,4,1,19,13,0,0,0,19,2,21,4,3,17,0,0
COc1cccc(C(=O)Nc2cccc(Oc3ccc4nc(NC(=O)C5CC5)cn4n3)c2)c1,0,12,99.9,100,0,8,4,0,0,0,1,0,0,0,0,0,0,9,11,17
COc1cccc(C2=C(Nc3ccc(Cl)c(C(=O)O)c3)C(=O)NC2=O)c1 [SB-390769],0,29,0,5,0,0,26,0,0,0,100,10,93.3,0,0,0,21,0,0,0
CN1CCN(Cc2cccc(-c3ccc4c(Nc5ccc(Oc6ccccc6)cc5)ccnc4c3)c2)CC1 [GW578342],69,20,94.3,98.9,0,14,23,1,0,0,0,0,0,30,1,0,16,0,0,0
